The nature of assay [1]: antimalarial activity against Dd2 strain (AID 2302;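 active = growth inhibition above 50% at the single 2 µM test dose, taken to imply half-maximal potency below 2 µM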;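 also: 0% = DMSO untreated growth and 100% = chloroquine plus artemisinin killed control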). The conditions noted are these: P. falciparum Dd2 in RBCs, LDH growth readout, 72 h; at 2 µM; stronger effect = higher value.
Assay [2] is described as follows: human hepatoma cell viability loss – ATP luminescence, cytotoxicity control for P. falciparum antimalarial project, primary screen (AID 2303;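 active = inhibition above 50%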;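 also: 0% = DMSO wells and 100% = digitonin-killed cells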). The following applies: HepG2 viability, 24-48 h, at 10 µM, stronger effect = higher value.
Assay [3] addresses L-lactate dehydrogenase (Plasmodium falciparum (isolate CDC / Honduras)) (UniProt Q27743). Briefly: PfLDH activity inhibition – cell lysate, 3D7 strain, counter-screen for P. falciparum growth inhibition project (AID 2304).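 Also: 0% = vehicle and 100% = reference inhibitor.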 The following applies: P. falciparum 3D7 crude extract, LDH APAD/NBT absorbance; at 2 µM; stronger effect = higher value. For orientation: A counterscreen serves to expose hits that act by an unwanted route or on another target.

The nature of assay [4]: inhibition of 3D7 malaria parasite growth – strain 3D7 (AID 2306).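 Also: 0% = DMSO wells and 100% = chloroquine plus artemisinin control wells.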 The following applies: P. falciparum 3D7 erythrocytic growth, LDH absorbance, 72 h; at 2 µM; stronger effect = higher value.
Assay [5] has as its target Calcium-dependent protein kinase 1 (Plasmodium falciparum (isolate 3D7)) (UniProt P62344). Nature of the assay: PfCDPK1 kinase inhibitors, biochemical, TCAMS library (AID 1159585; cut-off not given, nearly all actives have IC50 up to about 0.98 µM;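 also: inhibitors leave more ATP so luminescence rises with inhibition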). The following applies: recombinant PfCDPK1, Kinase-Glo ATP depletion luminescence.
Assay [6] has as its target Plasmodium falciparum protein kinase 6 (PK6, PF3D7_1337100) (UniProt Q8IDW1). Nature of the assay: PfPK6 kinase inhibitors, biochemical, TCAMS library (AID 1159586). The following applies: recombinant PfPK6, Kinase-Glo ATP depletion luminescence. Background: Kinase-Glo reads ATP consumption through a luciferase reaction.
Assay [7] addresses Protein kinase 7 (PK7), Plasmodium falciparum 3D7 (PF3D7_0213400) (UniProt Q7YTF7). Nature of the assay: inhibition of Plasmodium PK7 catalytic activity – biochemical, TCAMS antimalarial set, Kinase-Glo luminescence (AID 1159587). The following applies: recombinant PfPK7, Kinase-Glo ATP depletion luminescence.
Assay [8] concerns the target Calcium-dependent protein kinase 4 (Plasmodium falciparum (isolate 3D7)) (UniProt Q8IBS5). Briefly: PfCDPK4 kinase inhibitors, biochemical, TCAMS library (AID 1159588; cut-off not given, nearly all actives have IC50 up to about 0.91 µM). The following applies: recombinant PfCDPK4, Kinase-Glo ATP depletion luminescence.

Each structure is given as a SMILES string. A number with no mark means an inactive call. For some of these results: Potency and affinity values are given separately. Activity calls are given as the source filed them. Unless noted, no rule for the calls is given here.

Growth inhibition, inhibition and outcome data for 20 compounds are collected here from PubChem BioAssay.

Sequence of Calcium-dependent protein kinase 1 (Plasmodium falciparum (isolate 3D7)) (P62344 whole entry, looked up): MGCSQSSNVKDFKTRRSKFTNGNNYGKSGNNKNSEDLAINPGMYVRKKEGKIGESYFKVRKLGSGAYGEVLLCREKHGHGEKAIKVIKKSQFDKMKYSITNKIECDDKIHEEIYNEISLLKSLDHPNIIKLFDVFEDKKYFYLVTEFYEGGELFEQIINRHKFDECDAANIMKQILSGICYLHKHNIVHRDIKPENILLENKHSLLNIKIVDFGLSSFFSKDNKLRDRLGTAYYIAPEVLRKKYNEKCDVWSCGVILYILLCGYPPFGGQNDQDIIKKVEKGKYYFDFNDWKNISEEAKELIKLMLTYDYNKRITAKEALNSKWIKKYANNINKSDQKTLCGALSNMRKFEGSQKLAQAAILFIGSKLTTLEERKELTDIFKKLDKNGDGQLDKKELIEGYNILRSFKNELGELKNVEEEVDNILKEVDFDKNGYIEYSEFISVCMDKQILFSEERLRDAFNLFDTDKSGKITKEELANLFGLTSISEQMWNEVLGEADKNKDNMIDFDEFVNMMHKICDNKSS
Sequence of Protein kinase 7 (PK7), Plasmodium falciparum 3D7 (PF3D7_0213400) (Q7YTF7 1-343): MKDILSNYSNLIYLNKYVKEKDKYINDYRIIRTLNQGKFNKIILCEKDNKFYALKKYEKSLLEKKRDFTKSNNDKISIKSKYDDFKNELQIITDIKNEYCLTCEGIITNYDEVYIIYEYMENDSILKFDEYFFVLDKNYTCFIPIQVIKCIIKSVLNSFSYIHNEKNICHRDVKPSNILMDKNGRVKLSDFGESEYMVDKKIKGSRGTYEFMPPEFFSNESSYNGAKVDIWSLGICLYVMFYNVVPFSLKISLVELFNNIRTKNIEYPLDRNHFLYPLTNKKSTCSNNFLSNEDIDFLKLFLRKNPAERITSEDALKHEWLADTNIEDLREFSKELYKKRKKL
Sequence of Calcium-dependent protein kinase 4 (Plasmodium falciparum (isolate 3D7)) (Q8IBS5 whole entry, looked up): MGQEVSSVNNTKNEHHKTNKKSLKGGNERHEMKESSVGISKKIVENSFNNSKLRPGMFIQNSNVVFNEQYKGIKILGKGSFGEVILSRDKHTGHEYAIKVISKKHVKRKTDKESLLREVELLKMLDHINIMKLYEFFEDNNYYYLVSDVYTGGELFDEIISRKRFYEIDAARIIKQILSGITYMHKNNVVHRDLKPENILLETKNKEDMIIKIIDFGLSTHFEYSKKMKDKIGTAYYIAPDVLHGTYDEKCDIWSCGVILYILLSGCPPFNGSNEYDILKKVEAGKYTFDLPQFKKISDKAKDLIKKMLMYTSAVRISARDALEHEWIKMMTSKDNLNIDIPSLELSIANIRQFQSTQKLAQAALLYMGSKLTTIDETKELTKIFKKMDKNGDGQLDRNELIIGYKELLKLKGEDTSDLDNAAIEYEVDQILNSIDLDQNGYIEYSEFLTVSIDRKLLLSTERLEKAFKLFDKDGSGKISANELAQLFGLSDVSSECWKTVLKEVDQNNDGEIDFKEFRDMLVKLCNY
Sequence of Plasmodium falciparum protein kinase 6 (PK6, PF3D7_1337100) (Q8IDW1 1-305): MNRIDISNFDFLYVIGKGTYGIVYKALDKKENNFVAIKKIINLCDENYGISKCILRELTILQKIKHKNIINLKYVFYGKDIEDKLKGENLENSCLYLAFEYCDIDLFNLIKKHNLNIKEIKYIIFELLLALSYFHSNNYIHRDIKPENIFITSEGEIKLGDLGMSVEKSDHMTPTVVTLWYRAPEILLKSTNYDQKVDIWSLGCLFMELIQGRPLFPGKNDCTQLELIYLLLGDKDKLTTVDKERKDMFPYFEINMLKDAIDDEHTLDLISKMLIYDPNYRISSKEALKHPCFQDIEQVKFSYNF
Sequence of L-lactate dehydrogenase (Plasmodium falciparum (isolate CDC / Honduras)) (Q27743 whole entry, looked up): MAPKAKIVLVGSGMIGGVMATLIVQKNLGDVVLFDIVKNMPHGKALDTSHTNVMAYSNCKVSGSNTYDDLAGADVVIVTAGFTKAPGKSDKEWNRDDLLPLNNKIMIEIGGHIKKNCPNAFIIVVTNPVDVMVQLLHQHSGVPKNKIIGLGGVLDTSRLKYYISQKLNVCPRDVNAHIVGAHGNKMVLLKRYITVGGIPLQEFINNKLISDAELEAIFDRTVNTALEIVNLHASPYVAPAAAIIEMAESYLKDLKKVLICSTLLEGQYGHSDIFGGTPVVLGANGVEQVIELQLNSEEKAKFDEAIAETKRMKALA

Consider `Oc1cccc(CCNCCCCCCNCCc2ccc(Cl)cc2)c1`, for which the figures for the growth inhibition in assay [1] and in assay [4] were -3% and 96% (active), respectively. In addition, the inhibition (usually the drop in the measured response relative to a control, in per cent) in assay [2] is 23%; in assay [3], -1%. Also, the outcome in assay [5], in assay [6], in assay [7] and in assay [8] was inactive.
As to `CN1CCN(c2ccnc3ccc(NC(=O)Cc4ccc(Br)c5ccccc45)cc23)CC1`, the growth inhibition in assay [1] was 99% (active); in assay [4], 96% (active). Moreover, the inhibition in assay [2] was 8%; in assay [3], -3%. For the same compound, the outcome in assay [5], in assay [6], in assay [7] and in assay [8] was inactive.
With `O=C(NCc1cccc(C(F)(F)F)c1)c1ccc(CNC(=O)c2ccc(O)c(-c3ccc(Cl)c(Cl)c3)c2)cc1`, the figures for the growth inhibition in assay [1] and in assay [4] were 15% and 92% (active), respectively. For the same compound, the inhibition in assay [2] was 7%; in assay [3], 2%. Besides, the result in assay [5], in assay [6], in assay [7] and in assay [8] was inactive.
On to `Cc1cc(NCCC(=O)Nc2ccccc2)nc(NCCOc2ccccc2)n1`, for which the values for the growth inhibition in assay [1] and in assay [4] were 9% and 100% (active), respectively. The inhibition in assay [2] is 5%; in assay [3], 0%. The outcome in assay [5], in assay [6], in assay [7] and in assay [8] was inactive.
Turning to `CC(C)N1CCC(N(Cc2ccc(-c3ccc(C(F)(F)F)cc3)cc2)C(=O)Cn2c(CCc3cccc(F)c3F)cc(=O)c3cn(C)nc32)CC1`, the results for the growth inhibition in assay [1] and in assay [4] were 78% (active) and 89% (active), respectively. Also, the inhibition was 100% (active) in assay [2] and 6% in assay [3]. Also, the outcome in assay [5], in assay [6], in assay [7] and in assay [8] was inactive.
Turning to `FC(F)(F)COc1ccc(CCNCCCCNCCc2ccc(OCC(F)(F)F)c3ccccc23)c2ccccc12`, the growth inhibition was 70% (active) in assay [1] and 99% (active) in assay [4]. The inhibition in assay [2] was 100% (active); in assay [3], 4%. The result in assay [5], in assay [6], in assay [7] and in assay [8] was inactive.
Take `CCOC(=O)c1ccc(-c2c(C(F)(F)F)noc2-c2cc(CC)c(OC)cc2O)o1`: the growth inhibition in assay [1] was 95% (active); in assay [4], 100% (active). Further, the inhibition is -7% in assay [2] and 1% in assay [3]. Further, the result in assay [5], in assay [6], in assay [7] and in assay [8] was inactive.
With `Cc1[nH]c(C)c(-c2ccc(OCc3ccccc3)cc2)c(=O)c1Br`, the figures for the growth inhibition in assay [1] and in assay [4] were 96% (active) and 97% (active), respectively. Moreover, the inhibition in assay [2] is 19%; in assay [3], -2%. Also, the result in assay [5], in assay [6], in assay [7] and in assay [8] was inactive.
Take `CCCCCCN1CCCN(Cc2ccc(C(=O)Nc3ccc(F)c(F)c3)cc2)CC1`: the values for the growth inhibition in assay [1] and in assay [4] were 48% and 84% (active), respectively. Also, the inhibition is 50% (active) in assay [2] and -8% in assay [3]. Besides, the result in assay [5], in assay [6], in assay [7] and in assay [8] was inactive.
With `COc1ccc(CN(C)CCCc2ccc(NC(=O)c3cccc4c(=O)c5cccc(F)c5[nH]c34)cc2)cc1OC`, the growth inhibition in assay [1] was 94% (active); in assay [4] it was 100% (active). In addition, the inhibition in assay [2] is 100% (active); in assay [3], 0%. In addition, the outcome in assay [5], in assay [6], in assay [7] and in assay [8] was inactive.
`COc1ccc2ccccc2c1C=NNc1ccnc2cc(Cl)ccc12`: the growth inhibition is 94% (active) in assay [1] and 100% (active) in assay [4]. The inhibition in assay [2] was 20%; in assay [3], -5%. The outcome in assay [5], in assay [6], in assay [7] and in assay [8] was inactive.
For `CC(C)(C)c1ccc(CNC(=O)c2cc(CNC3CCNCC3)ccc2O)cc1`, the growth inhibition in assay [1] is 8%; in assay [4], 96% (active). Moreover, the inhibition in assay [2] is 6%; in assay [3], 2%. Besides, the outcome in assay [5], in assay [6], in assay [7] and in assay [8] was inactive.
With `Clc1nc(Cl)c2c(ccn2Cc2ccccc2)n1`, the results for the growth inhibition in assay [1] and in assay [4] were 61% (active) and 100% (active), respectively. Further, the inhibition in assay [2] is -14%; in assay [3], -11%. Also, the outcome in assay [5], in assay [6], in assay [7] and in assay [8] was inactive.
In the case of `CN1CCN(CCCN(Cc2cccc(-c3cccc(CNC4CCCC4)c3)c2)C(=O)/C=C/c2ccccc2)CC1`, the growth inhibition is 99% (active) in assay [1] and 101% (active) in assay [4]. Also, the inhibition in assay [2] is 84% (active); in assay [3], -5%. Besides, the result in assay [5], in assay [6], in assay [7] and in assay [8] was inactive.
For `O=C(Cc1cccc2ccccc12)N1CCc2cc3nccc(N4CCN5CCC[C@H]5C4)c3cc21`, the growth inhibition in assay [1] was 99% (active); in assay [4], 101% (active). The inhibition in assay [2] is 3%; in assay [3], 2%. Besides, the result in assay [5], in assay [6], in assay [7] and in assay [8] was inactive.
For the compound `Brc1cc(Br)c2c(c1)C(NCCCNC1CCNc3c(Br)cc(Br)cc31)CCN2` (stereo not given), the growth inhibition in assay [1] was 25%; in assay [4] it was 98% (active). Moreover, the values for the inhibition in assay [2] and in assay [3] were 18% and -1%, respectively. Moreover, the outcome in assay [5], in assay [6], in assay [7] and in assay [8] was inactive.
Take `CCCN(Cc1ccc(OCC)cc1)Cc1cc(=O)c2cc(Cl)ccc2[nH]1`: the growth inhibition in assay [1] and in assay [4] was 82% (active) in each case. Besides, the results for the inhibition in assay [2] and in assay [3] were 47% and 1%, respectively. Also, the outcome in assay [5], in assay [6], in assay [7] and in assay [8] was inactive.
Take `COc1ccc(CCc2ccc(-c3c(C)[nH]c(C)c(Cl)c3=O)cc2)cc1`: the figures for the growth inhibition in assay [1] and in assay [4] were 97% (active) and 98% (active), respectively. Moreover, the values for the inhibition in assay [2] and in assay [3] were -3% and 3%, respectively. The result in assay [5], in assay [6], in assay [7] and in assay [8] was inactive.
Take `CC(C)N(Cc1ccc(-c2ccc(C(F)(F)F)cc2)cc1)C(=O)Cn1c(SCc2cccc(F)c2F)cc(=O)c2cc(CN3CCCCC3)ccc21`: the growth inhibition is 59% (active) in assay [1] and 103% (active) in assay [4]. The inhibition in assay [2] is 97% (active); in assay [3], -8%. In addition, the result in assay [5], in assay [6], in assay [7] and in assay [8] was inactive.
As to `Cn1cnc(-c2ccc3c(c2)CCN(CCC2CCC(NC(=O)/C=C/c4ccc(F)cc4)CC2)CC3)c1` (stereo not given), the growth inhibition in assay [1] was 18%; in assay [4], 90% (active). The inhibition in assay [2] was 26%; in assay [3] it was 4%. The outcome in assay [5], in assay [6], in assay [7] and in assay [8] was inactive.
